From PubChem BioAssay (NCI)
Compounds without any hit were thinned out: in the full panel of roughly 83,000, 20% have a hit.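 Cells were grown in 96-well plates and exposed to the test compound at a single concentration for 48 hours; results are reported as percent growth, with values below 10 considered active.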 Values without a mark were called inactive.

tested on: HL-60(TB) leukemia; assay: NCI-60 one-dose screen, 48 h (100 = growth as untreated, 0 = no growth, -100 = all killed); details: 10 µM unless noted

First: COC(=O)c1nc(-c2ccc(C)cc2)oc1S(=O)(=O)c1ccc(Cl)cc1
Second: COc1ccc(OC)c(/C=C2\CCc3ccccc3C2=O)c1
The growth of the first is higher: 51.8% for the first, 16.9% for the second.

With `CCn1cc(C(=O)NN=C2CCCCCC2)c(=O)c2ccc(C)nc21` the growth was 80.2%.
